BJeLR viability: lowers viability of BJeLR cells; BJeLR fibroblasts viability, CellTiterGlo ATP luminescence, 48 h; HRASV12, hTERT and SV40 LT/ST transformed; viability loss activity score, % (test concentration not listed); 0.64% of 30,000 active; AID 2275; in the data active = viability loss activity score above about 50%;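 note: higher score means fewer live cells and less ATP luminescence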
A1 inhib: A1 inhibition; 0.51% of 21,000 active; MEF A1-2A-BIM cells, caspase-Glo luminescence, 3 h; percent of clofoctol signal, DMSO as zero; AID 2241; caspase activation, % (concentration not given with the values);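 active = most replicate scores above 10, or exactly half above 10 with mean activity above 10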;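 note: effector caspase 3 and 7 activity cleaving a DEVD luciferin substrate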
Numbers without * were called inactive. Hits are enriched below; roughly 0.89% of the tested compounds scored in any of these assays.

COc1ccc(C[C@H]2NC[C@H](O)[C@H]2OC(C)=O)cc1 was read as BJeLR viability 117.4* and A1 inhib 12.8*.
Screening CC1(C)C(=O)C=C[C@@]2(C)C1C(=O)C(=O)[C@]1(C)C2CC[C@@]2(C)[C@H](c3ccoc3)C[C@H]3O[C@]321 (stereo partly drawn) returned BJeLR viability 27.3 and A1 inhib -1.1.
Screening COC(=O)CC1=C(C(=O)OC)C2(C(=O)Nc3ccccc32)C(C(=O)OC)=C(N)O1 (stereo not drawn) returned BJeLR viability -0.2 and A1 inhib 0.3.
`CC(C)c1cc2c(cc1O)[C@@]1(C)C[C@@H](O)CC(C)(C)C1CC2` (stereo partly drawn) gave BJeLR viability 1.6 and A1 inhib 0.1.
`CCc1nc2ccccc2c(=O)n1-c1ccccc1Cl` gave BJeLR viability 0.8 and A1 inhib 0.3.
`CC1(C)C(C(=O)Nc2ccc(S(=O)(=O)c3ccc(NC(=O)C4C(C)(C)C4(C)C)cc3)cc2)C1(C)C` gave BJeLR viability 2.0 and A1 inhib -0.2.
For CSc1ncccc1C1=N/C(=C\N(C)C)C(=O)O1 the results were BJeLR viability -5.0 and A1 inhib 1.3.
Screening Cn1c(CCN)nc2ccccc21 returned BJeLR viability 3.1 and A1 inhib 1.8.
`N#Cc1cc2c(nc1SCc1ccccc1Br)C1CCN2CC1` gave BJeLR viability 2.1.
`C[C@]12CC[C@H]3[C@@H](CC[C@]4(O)C[C@@H](O)CC[C@]34C=O)[C@@]1(O)CC[C@@H]2C1=CC(=O)OC1` gave BJeLR viability 82.3* and A1 inhib 0.5.
